# Results taken from PubChem BioAssay.
# Where “and” joins values, the source holds several entries; their conditions need not be identical. Equal values may be shown once. Calls of active or inactive are those of the source.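 Rule for the calls, unless noted: active = compounds whose cell count with miR-34 switched on is under 0.7 times the count with it off; inactive = the rest.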
# Legend:
# [1] = compounds altering viability of human ES cells (AID 493140; call rule not given here;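 note: cells exposed to compounds for four days before counting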); details: human embryonic stem cell survival screen; stronger effect = higher value
# [2] = P. berghei load reduction in hepatocytes – cell-based, HepG2, luciferase luminescence, HepG2 viability, primary screen (AID 624349; in the data active = parasite load remaining mostly below about 12%, no sharp cut-off; inactive = mostly above about 10%;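 note: 100% = mean of DMSO negative control wells on the same plate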); details: P. berghei liver stage in HepG2, luciferase luminescence, concentration not given here; parasite load remaining: stronger effect = lower value; viability: measured here: HepG2 viability without parasites
# [3] = Wnt pathway potentiators raising nuclear beta-catenin – imaging, WNT3A-conditioned medium, mouse C2C12, NPC library, primary screen (AID 1117326; in the data active = nuclear beta-catenin stimulation mostly above about 4.2%, no sharp cut-off; inactive = mostly below about 10%); details: stronger effect = higher value
# [4] = stimulators of insulin release from INS-1E, primary screen, cell-based, 5 mM glucose, NPC library (AID 1117329;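 active = compound raises insulin release from rat beta cells at 5 mM glucose, no numeric limit stated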); details: rat INS-1E insulin secretion, at 10 µM, stronger effect = higher value
# [5] = growth inhibition of GSK3B-pretreated HCT116 cells – cell-based, CellTiter-Glo, 0.2 to 20 µM (AID 1117336;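 active = compounds lowering colon cancer cell viability after pretreatment blocking the GSK3B kinase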); details: HCT116 viability after GSK3B inhibitor, at 20 µM, stronger effect = higher value
# [6] = inhibition of endothelial tube formation, primary screen, imaging, VEGF stimulated, CD31 staining, tube area, NPC library (AID 1117340;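 active = compound that reduces growth-factor-driven endothelial tube area in a mixed cell culture, no cutoff stated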); details: VEGF-stimulated ADSC/ECFC co-culture, at 10 µM, stronger effect = higher value
# [7] = GLP1 release stimulators, primary, NCI-H716, NPC library (AID 1117341;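 active = compound raises GLP1 secretion from the human gut endocrine cells, with no numeric limit stated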); details: NCI-H716 cells, at 10 µM, stronger effect = higher value
# [8] = HCT116 colon cancer cell growth inhibition, primary screen, CellTiter-Glo luminescence, NPC library (AID 1117342;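 active = compounds that lower survival of HCT116 colon cancer cells in the luminescence readout, no numeric limit stated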); details: at 20 µM (top of the series)
# [9] = reduced SW480 viability measured with CellTiter-Glo, NPC library, primary (AID 1117343;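 active = compounds that lower viability of the colon cancer cells in the luminescence readout, with no numeric limit stated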); details: CellTiter-Glo luminescence; at 20 µM (top of the series) unless noted
# [10] = NPC library primary testing for decreased DLD-1 cell viability via CellTiter-Glo (AID 1117346;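 active = compounds that lower survival of DLD-1 colon cancer cells in the luminescence readout, no cutoff given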); details: DLD-1 viability, CellTiter-Glo luminescence; at 20 µM (top of the series)
# [11] = EMT-state selective cytotoxicity in co-culture – imaging, PC-3E GFP, TEM4-18 mCherry, primary screen (AID 1345086;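 active = compounds killing one labelled cell type while sparing the other, by normalised counts and ratio limits, not self-fluorescent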;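 for all read-outs here: cells exposed to compound for 72 h before imaging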;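 for red/green cell ratio (normalised): normalised mesenchymal count divided by normalised epithelial count so high means epithelial killing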); details: PC-3E GFP / TEM4-18 mCherry co-culture, imaging cell counts, at 1 µM; for red/green cell ratio (normalised): actives lie on both sides, counts scaled to control wells, 1 = unselective
# [12] = viability loss with induced miR-34 in A549 – imaging, A549 dox-inducible miR-34, nuclei and caspase counts, primary screen (AID 1347080); details: A549 miR-34 inducible, Hoechst nuclei count, 48 h
# [13] = MELAS cybrid and Rieske KO viability enhancers – cell-based, MELAS cybrids, Rieske KO mouse fibroblasts, CellTiter-Glo, primary screen (AID 1508586;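 active = mean z-score across replicates of 1.96 or higher in either the MELAS or the Rieske mutant cell line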;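 note: z relative to plate mean and SD of compound and empty wells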); details: low glucose
# [14] = target: NAD(+) hydrolase SARM1 (Homo sapiens) (UniProt Q6SZW1); test: blocking NAD cleavage by SARM1 SAM-TIR – cell lysate, NAD-Glo luminescence (AID 1508614;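 active = compound whose remaining NAD level is above about 45 nM, limit read from the data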;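 note: higher remaining NAD means stronger inhibition of SARM1 NADase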); details: SAM-TIR HEK293T lysate NADase, at 1 µM, stronger effect = higher value
# Chain of NAD(+) hydrolase SARM1 (Homo sapiens) (Q6SZW1 whole entry, looked up): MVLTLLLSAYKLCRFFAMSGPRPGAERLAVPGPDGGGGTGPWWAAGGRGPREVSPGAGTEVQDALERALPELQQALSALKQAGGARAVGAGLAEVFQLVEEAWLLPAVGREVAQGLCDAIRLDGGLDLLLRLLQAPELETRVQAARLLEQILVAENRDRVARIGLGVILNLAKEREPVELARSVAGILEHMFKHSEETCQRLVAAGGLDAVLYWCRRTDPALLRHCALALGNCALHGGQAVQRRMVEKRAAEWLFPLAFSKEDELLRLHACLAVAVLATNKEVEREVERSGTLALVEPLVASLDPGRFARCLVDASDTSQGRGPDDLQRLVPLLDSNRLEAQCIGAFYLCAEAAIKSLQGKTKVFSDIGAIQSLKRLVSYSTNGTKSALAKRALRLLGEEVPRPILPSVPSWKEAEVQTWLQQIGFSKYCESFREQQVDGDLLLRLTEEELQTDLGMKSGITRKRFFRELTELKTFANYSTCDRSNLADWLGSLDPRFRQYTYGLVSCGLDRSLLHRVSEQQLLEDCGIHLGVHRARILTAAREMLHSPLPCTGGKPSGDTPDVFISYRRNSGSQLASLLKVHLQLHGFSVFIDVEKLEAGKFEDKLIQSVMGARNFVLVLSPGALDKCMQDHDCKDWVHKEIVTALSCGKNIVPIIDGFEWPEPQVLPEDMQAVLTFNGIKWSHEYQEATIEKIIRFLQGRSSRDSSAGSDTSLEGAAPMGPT
# [15] = measured here: epithelial PC-3E GFP cell survival
# [16] = measured here: mesenchymal TEM4-18 mCherry cell survival
# [17] = stronger effect = lower value, cell number ratio, induced over uninduced
# [18] = measured here: relative caspase fold change +Dox/-Dox
# [19] = measured here: total cells with miR-34 induction, stronger effect = lower value
# [20] = measured here: total cells without miR-34 induction
# [21] = MELAS cybrid survival, CellTiter-Glo 48 h, stronger effect = higher value
# [22] = Rieske KO mouse fibroblast survival, CellTiter-Glo 72 h
smiles,measurement,setting,value
C#CCN(C)CCCOc1ccc(Cl)cc1Cl,survival,[1],8.67 (inactive)
same,parasite load remaining,[2],88.7% (inactive) and 89.7% (inactive)
same,viability,[2],100% and 71.8%
same,nuclear beta-catenin stimulation,[3]; at 10 µM,0.3% (inactive)
same,nuclear beta-catenin stimulation,"[3]; stimulation, at 2 µM",-0.5%
same,insulin secretion stimulation,[4],-2.3% (inactive)
same,viability decrease,[5],-91.8% (inactive)
same,tube area decrease,[6],22.3% (inactive)
same,GLP1 secretion stimulation,[7],-0.5% (inactive)
same,inhibition of viability,[8],2.63% (inactive)
same,viability decrease (inhibition),[9],48.3% (inactive)
same,viability decrease (inhibition),[10],13.7% (inactive)
same,red/green cell ratio (normalised),[11],1 (inactive)
same,normalised cell number,[11]; [15],1.14
same,normalised cell number,[11]; [16],1.14
same,fold change,[12]; [17],1.02 (inactive) and 0.917 (inactive) and 0.833 (inactive)
same,fold change,[12]; [18],0.924 and 0.754 and 1.44
same,cell count,[12]; [19],9600 and 8700 and 8160
same,cell count,[12]; [20],9370 and 9480 and 9800
same,z-score,[13]; [21],0.667 (inactive)
same,z-score,[13]; [22],0.294
same,remaining NAD,[14],10 nM (inactive)
COc1cc2c(c(OC)c1OC)-c1ccc(OC)c(=O)cc1[C@@H](NC(C)=O)CC2,survival,[1],0.333 (inactive)
same,nuclear beta-catenin stimulation,[3]; at 10 µM,77.5% (active)
same,nuclear beta-catenin stimulation,"[3]; stimulation, at 2 µM",72.6%
same,insulin secretion stimulation,[4],2.2% (inactive)
same,viability decrease,[5],97.2% (active)
same,tube area decrease,[6],105% (active)
same,GLP1 secretion stimulation,[7],-3.6% (inactive)
same,inhibition of viability,[8],75% (active)
same,viability decrease (inhibition),[9],43.3% (inactive)
same,viability decrease (inhibition),[10],58.2% (active)
same,red/green cell ratio (normalised),[11],1.19 (inactive)
same,normalised cell number,[11]; [15],0.19
same,normalised cell number,[11]; [16],0.23
same,fold change,[12]; [17],1.43 (inactive) and 1.18 (inactive) and 0.984 (inactive)
same,fold change,[12]; [18],1.13 and 1.5 and 0.402
same,cell count,[12]; [19],1890 and 1930 and 1700
same,cell count,[12]; [20],1330 and 1630 and 1730
same,z-score,[13]; [21],-2.22 (inactive)
same,z-score,[13]; [22],-0.272
same,remaining NAD,[14],10 nM (inactive)
C[C@H]1[C@H](NC(=O)/C(=N/OC(C)(C)C(=O)O)c2csc(N)n2)C(=O)N1S(=O)(=O)O (stereo in doubt),nuclear beta-catenin stimulation,[3]; at 10 µM,5% (inactive)
same,nuclear beta-catenin stimulation,"[3]; stimulation, at 2 µM",-0.4%
same,insulin secretion stimulation,[4],0.1% (inactive)
same,viability decrease,[5],-16.4% (inactive)
same,tube area decrease,[6],11.9% (inactive)
same,GLP1 secretion stimulation,[7],-1.9% (inactive)
same,inhibition of viability,[8],0.97% (inactive)
same,viability decrease (inhibition),[9],25.1% (inactive)
same,viability decrease (inhibition),[10],-11.3% (inactive)
same,red/green cell ratio (normalised),[11],1.32 (inactive)
same,normalised cell number,[11]; [15],0.82
same,normalised cell number,[11]; [16],1.08
CC(O)CN(CCN(CC(C)O)CC(C)O)CC(C)O (configuration not stated),nuclear beta-catenin stimulation,[3]; at 10 µM,2% (inactive)
same,nuclear beta-catenin stimulation,"[3]; stimulation, at 2 µM",2.5%
same,insulin secretion stimulation,[4],0.5% (inactive)
same,viability decrease,[5],-38.9% (inactive)
same,tube area decrease,[6],5.2% (inactive)
same,GLP1 secretion stimulation,[7],-4.1% (inactive)
same,inhibition of viability,[8],3.07% (inactive)
same,viability decrease (inhibition),[9],18.9% (inactive)
same,viability decrease (inhibition),[10],-3.8% (inactive)
same,red/green cell ratio (normalised),[11],1.23 (inactive)
same,normalised cell number,[11]; [15],0.98
same,normalised cell number,[11]; [16],1.2
same,fold change,[12]; [17],1.01 (inactive)
same,fold change,[12]; [18],0.821
same,cell count,[12]; [19],9510
same,cell count,[12]; [20],9380
Clc1ccc(Cn2c(CN3CCCC3)nc3ccccc32)cc1,survival,[1],21.8 (inactive)
same,parasite load remaining,[2],30.7% (inactive) and 102% (inactive)
same,viability,[2],47.8% and 90.5%
same,nuclear beta-catenin stimulation,[3]; at 10 µM,3.1% (inactive)
same,nuclear beta-catenin stimulation,"[3]; stimulation, at 2 µM",3%
same,insulin secretion stimulation,[4],4.9% (inactive)
same,viability decrease,[5],-123% (inactive)
same,tube area decrease,[6],14.2% (inactive)
same,GLP1 secretion stimulation,[7],6.1% (inactive)
same,inhibition of viability,[8],34% (inactive)
same,viability decrease (inhibition),[9],61.5% (active)
same,viability decrease (inhibition),[10],19.7% (inactive)
same,red/green cell ratio (normalised),[11],0.77 (inactive)
same,normalised cell number,[11]; [15],1.28
same,normalised cell number,[11]; [16],0.98
same,fold change,[12]; [17],1.11 (inactive) and 0.92 (inactive)
same,fold change,[12]; [18],2.1 and 1.3
same,cell count,[12]; [19],5510 and 8130
same,cell count,[12]; [20],4960 and 8840
same,z-score,[13]; [21],0.821 (inactive)
same,z-score,[13]; [22],0.481
same,remaining NAD,[14],10 nM (inactive)
